The results in this text go back to PubChem BioAssay AID2599 (Sanford-Burnham Center for Chemical Genomics, 2010).

Among all 330,000 compounds or so, about 5,800 (1.8%) were called active.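 Rule for the calls: active = inhibition above about 50% at the single tested dose (limit read from the data); inactive = the rest.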 Many of the other results were omitted from the sample, so actives are more common in it than they were.

Sentrin-specific protease 6 (Homo sapiens), sequence (Q9GZR1 628-1112 limits assumed): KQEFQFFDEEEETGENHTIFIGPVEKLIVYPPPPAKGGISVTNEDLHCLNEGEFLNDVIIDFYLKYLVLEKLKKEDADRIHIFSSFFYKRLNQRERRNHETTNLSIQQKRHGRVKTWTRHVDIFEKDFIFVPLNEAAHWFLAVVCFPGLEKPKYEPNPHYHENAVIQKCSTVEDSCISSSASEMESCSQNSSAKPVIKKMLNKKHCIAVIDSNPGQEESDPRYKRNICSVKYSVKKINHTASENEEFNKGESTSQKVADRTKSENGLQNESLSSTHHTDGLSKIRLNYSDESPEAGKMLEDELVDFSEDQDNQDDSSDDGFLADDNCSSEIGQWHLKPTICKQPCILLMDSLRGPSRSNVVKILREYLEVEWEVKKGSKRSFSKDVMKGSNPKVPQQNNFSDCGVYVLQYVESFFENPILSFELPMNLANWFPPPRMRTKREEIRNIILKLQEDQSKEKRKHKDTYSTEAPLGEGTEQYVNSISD

This assay concerns the target Sentrin-specific protease 6 (Homo sapiens) (UniProt Q9GZR1). In words: inhibition of human SENP6 catalytic domain – biochemical, luminescence, uHTS, primary screen (AID 2599).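 Note: plate controls were DMSO wells with enzyme for no effect and DMSO wells lacking enzyme for full effect.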 The following applies: Recombinant SENP6 catalytic domain, aminoluciferin luminescence; at 10 µM; active compounds read high.
Consider `COc1ccc2[nH]c(C(=O)Nc3ccccc3Cl)cc2c1`, for which the inhibition (commonly the change of the read-out against control, counted positive when it falls) was -36% (inactive).
For `O=C(Cn1c(=S)nc2ccccn21)N1CCc2ccccc2C1` the value was -12.6% (inactive).
For `Cc1ccsc1C(=O)N/N=C/c1ccc([N+](=O)[O-])cc1` the value was 82.9% (active).
For `Cc1occc1C(=O)Nc1cccc(Cn2cccn2)c1` the value was -1.37% (inactive).
Consider `O=C(Nc1ccc(N2CCOCC2)cc1)c1ccc2c(c1)OCO2`, for which the inhibition is 25.4% (inactive).
As to `CCOc1ccc(CN2CCN(CCCc3ccccc3)C(CCO)C2)cc1` (stereo not drawn), the inhibition is 9.84% (inactive).
For `O=C(Nc1ccc(N2CCN(C(=O)c3ccccc3)CC2)c(Cl)c1)c1cccnc1` the value was 14.4% (inactive); for `COc1ccccc1-c1nnc(NC(=O)c2ccc3ncsc3c2)o1`, -1.73% (inactive).
For `Cc1cccc(-n2c(C)cc(/C=N\NC(=O)c3cccs3)c2C)c1` the value was -11.3% (inactive); for `Cc1oc2c(c1C(=O)N1CCOCC1)C(=O)c1ccccc1C2=O`, 68.9% (active); for `O=C(COc1ccc(NC(=O)c2ccccc2[N+](=O)[O-])cc1)c1ccc(F)cc1`, -17.5% (inactive).
For the compound `CC1CCN(C(=O)c2ccc(CSc3ccc(Cl)cc3)cc2)CC1`, the inhibition is 15.6% (inactive).
In the case of `C[C@@H]1CN([C@@H](C)CO)C(=O)c2cccc(NS(=O)(=O)c3ccc(F)cc3)c2O[C@H]1CN(C)C(=O)NC1CCCCC1`, the inhibition was -9.28% (inactive).
For `COc1ccc(N2CCN(C(=O)c3ccc4c(Cl)c5c(nc4c3)CCCC5)CC2)cc1` the value was -0.317% (inactive); for `COc1ccc(CNC(=O)COc2ccccc2C(=O)c2cnn(-c3ccccc3)c2)cc1OC`, 82.5% (active).
For `CCOC(=O)C(C)n1nc(-c2ccccc2)c2ccccc2c1=O` (stereo not drawn) the value was 16.8% (inactive); for `Cc1cccc(OCC(=O)Nc2ccc(C(=O)O)cc2NC(=O)COc2cccc(C)c2)c1`, 10.8% (inactive).
For `CC(C)n1c(NCc2c[nH]c3ccccc23)nc2ccccc21` the value was 9.71% (inactive); for `CC(C)(C)Oc1ccccc1Nc1nc(NCCO)nc(N2CCCC2)n1`, -11% (inactive).
Take `Cc1nn(-c2ccccc2)c2[nH]c(C(F)(F)F)cc(=O)c12`: the inhibition was -1.92% (inactive).
For `O=C(CSc1nn(-c2ccc(F)cc2)c(=S)s1)NC1CCS(=O)(=O)C1` (stereo not drawn) the value was -6.03% (inactive); for `COc1cccc(C(=O)CC(=O)C(=O)Nc2ccc([N+](=O)[O-])cc2C)c1`, 3.79% (inactive); for `O=C(Cc1nc2ccccc2[nH]c1=O)c1ccc(Cl)cc1`, 50.3% (active).
Consider `COc1ccc(CNC(=O)Cc2ccc(-c3ccccc3)cc2)cc1OC`, for which the inhibition was -23.6% (inactive).
For `CN(C)c1cc(-c2ccc(F)cc2)oc(=O)c1Cl` the value was -8.53% (inactive); for `CN(C)/C=C(\C#N)C(=O)c1cccnc1Oc1cccc(F)c1`, -2.99% (inactive).
`O=C(Nc1ccccc1C(=O)Nc1ccncc1)c1ccc([N+](=O)[O-])cc1`: the inhibition is 58.6% (active).
For `Oc1cc2c(cc1O)CN(C(=S)NCCc1ccc(Cl)cc1)CCC2` the value was 1.23% (inactive); for `CC(=O)c1cc2c(cc1N)OCO2`, 1.73% (inactive).
For `CCCOc1ccc(C(=O)NCCc2ccccc2)cc1` the value was 76.4% (active).
For `C=CCC1(C#N)C(=S)NC(C)=C(C(=O)OCC)C1c1ccccc1` (stereo not drawn) the value was -0.11% (inactive); for `CCc1ccc(NC(=O)COC(=O)c2cccs2)cc1`, 8.32% (inactive).
On to `Cc1cc(N/C=C\C(=O)c2ccc(Cl)c(Cl)c2)no1`, for which the inhibition is -3.41% (inactive).
Turning to `O=C(Nc1cccc(O)c1)c1ccc(C(=O)c2ccccc2)o1`, the inhibition is 2.68% (inactive).
For `N#Cc1cccc(CSc2nnc(CCCO)n2-c2ccccc2)c1` the value was -0.983% (inactive); for `CSc1ccccc1NC(=O)c1cc(C2CC2)on1`, 52% (active); for `COc1cccc(NC(=O)CN(C)CC(=O)Nc2ccc3c(c2)CCC3)c1`, -11.1% (inactive).
For `CCOC(=O)c1cccc(NC(=O)c2ccc(F)cc2F)c1` the value was 53.3% (active); for `Cc1sc2ncn(CC(=O)NCCCC(=O)NCc3ccc(F)cc3)c(=O)c2c1C`, -35.1% (inactive).
For `Cc1ccn2cc(-c3nonc3C)cc2c1` the value was 53.2% (active); for `COc1ccc(OC)c(C(=O)c2ccc(Cl)cc2)c1`, 6.03% (inactive).
With `COc1cccc(C(=O)Nc2nnc(S(=O)(=O)N3CCCCC3)s2)c1`, the inhibition is 0.355% (inactive).
For `O=C(NC(=S)Nc1ccc(Br)cc1F)C1CCCCC1` the value was -12.9% (inactive).
In the case of `Nc1ccc(-c2nnc(-c3ccc(-c4ccccc4)cc3)o2)cc1`, the inhibition is 53.4% (active).
For `CCc1ccc(-c2cc(C(=O)NCc3ccco3)c3ccccc3n2)s1` the value was -10.2% (inactive); for `O=C(CCCN1C(=O)/C(=C/c2ccccc2)SC1=S)Nc1ccc(O)cc1`, 21.3% (inactive); for `CC1CN(S(=O)(=O)c2cccc(C(F)(F)F)c2)CN1C(=O)N1CCOCC1` (stereo not drawn), -20.3% (inactive).
For `Cc1ccc(-c2nc(-c3cccnc3)sc2CC(=O)Nc2ccc(C)c(Cl)c2)cc1` the value was -22% (inactive); for `C/C(=N\Nc1nncc2ccccc12)c1ccc(Cl)c([N+](=O)[O-])c1`, 1.2% (inactive); for `CC(C)CC(=O)N/C(N)=N/c1nc2ccccc2s1`, 29.7% (inactive).
For `Cn1nc(-c2ccccc2)c(-c2nc(-c3ccc(Cl)cc3)no2)c1Cl` the value was 3.33% (inactive); for `CC(C)(C)c1cc(C(=O)N/N=C/c2ccc([N+](=O)[O-])s2)n[nH]1`, 35.9% (inactive); for `COC(=O)c1cccc(C(=O)N2CCCC(Nc3ccc4c(c3)OCCO4)C2)c1` (stereo not drawn), 8.68% (inactive).
Take `O=C1/C(=C/c2cccs2)CCc2ccccc21`: the inhibition is 94.5% (active).
For the compound `Cc1ccc(NC(=O)CN2CCc3ccccc3C2)cc1`, the inhibition was -1.22% (inactive).
For `CC(NC(=S)Nc1ccc(S(N)(=O)=O)cc1)c1ccc2c(c1)OCO2` (stereo not drawn) the value was 7% (inactive); for `CSc1ccccc1NC(=O)c1cc(Cl)sc1Cl`, -4.94% (inactive).
For `c1ccc(C[C@H]2CNCCN2CCC23CC4CC(CC(C4)C2)C3)cc1` the value was 1.32% (inactive); for `C/C(=N\NC(=O)c1ccccc1F)c1ccccn1`, 45% (inactive).
With `N/C(=N\OC(=O)c1cc(-c2ccccc2)nc2ccccc12)c1ccncc1`, the inhibition is -23.3% (inactive).
`O=C(CCNC(=O)c1ccc(Cl)cc1)NC1CCCc2ccccc21` (stereo not drawn): the inhibition was 2% (inactive).
For `C/C(=N\Nc1nc2ccccc2[nH]1)c1cccs1` the value was 60.7% (active); for `CN(C)C(=O)CSc1n[nH]c(-c2ccco2)n1`, 0.308% (inactive).
